Here are results for 40 compounds from PubChem BioAssay.

Molecules are shown by their SMILES. A number with no mark means an inactive call. Active and inactive are the calls of the source. No rule for the calls is given here.

For one experiment, the target named is L-lactate dehydrogenase (Plasmodium falciparum (isolate CDC / Honduras)) (UniProt Q27743). Nature of the experiment: PfLDH activity inhibition – cell lysate, 3D7 strain, counter-screen for P. falciparum growth inhibition project (AID 2304).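 Also: 0% = vehicle and 100% = reference inhibitor.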 To be noted: P. falciparum 3D7 crude extract, LDH APAD/NBT absorbance; at 2 µM; hits give high values.
Sequence of L-lactate dehydrogenase (Plasmodium falciparum (isolate CDC / Honduras)) (Q27743 whole entry, looked up): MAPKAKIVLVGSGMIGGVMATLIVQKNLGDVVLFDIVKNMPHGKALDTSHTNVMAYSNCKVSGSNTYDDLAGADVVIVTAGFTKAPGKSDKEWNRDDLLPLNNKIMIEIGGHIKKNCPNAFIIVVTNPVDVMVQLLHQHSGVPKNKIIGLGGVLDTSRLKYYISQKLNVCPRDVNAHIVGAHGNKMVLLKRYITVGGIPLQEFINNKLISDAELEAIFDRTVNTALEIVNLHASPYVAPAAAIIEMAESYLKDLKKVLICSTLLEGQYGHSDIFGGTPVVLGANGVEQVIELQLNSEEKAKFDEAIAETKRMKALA
For the compound `COc1ccc2c(=O)c(Br)c(C)[nH]c2c1`, the inhibition was -8%.
With `CCCN(c1ccc(O)c(CN2CCCCC2)c1)c1ccc([N+](=O)[O-])cn1`, the inhibition is 4%.
On the same count and under the same terms, for `Cn1c(=N)cc(-c2cccc(I)c2)c2c(=O)[nH]c(N)nc21` the value was 6%; for `Cc1cc(=O)c(-c2ccc(Oc3ccc(OC(F)(F)F)cc3)cc2)c(C)[nH]1`, 0%.
The same measure, in the same setting: for `NC(N)=NC(=O)Nc1cc(Br)c(Cl)c(C(F)(F)F)c1` the value was 0%; for `Cc1cccc(Cn2ccc3c4c(N)nc(N)nc4ccc32)c1`, 1%.
As for `CC(C)Cn1ccc2c3c(N)nc(N)nc3ccc21`, the inhibition is 1%.
The same measure, in the same setting: the value for `Cc1cc(=O)c(-c2ccc(OCc3ccc(Cl)cc3)cc2)c(C)[nH]1` was -1%.
As for `FC(F)(F)c1ccc2c(NCCCNc3ccnc4cc(C(F)(F)F)ccc34)ccnc2c1`, the inhibition was 3%.
The same measure, in the same setting: the value for `Nc1nc(N)c2c(ccc3c2cnn3Cc2cccnc2)n1` was 0%; that for `CC(C)Cn1cc2c(ccc3nc(N)nc(N)c32)n1` was -2%.
On to `CCCCCCCc1c(C)[nH]c2ccc(F)cc2c1=O`, for which the inhibition is -5%.
On the same count and under the same terms, for `Cc1[nH]c(C)c(-c2ccc(Oc3ccccc3)cc2)c(=O)c1Br` the value was 1%.
`CN(C)S(=O)(=O)n1ccc2c3c(N)nc(N)nc3ccc21`: the inhibition was -4%.
With `CCN(C)C(=O)n1ncc2c3c(N)nc(N)nc3ccc21`, the inhibition was 6%.
Same read-out and setting: for `CCCCNCc1cc(Cl)c2ccccc2c1O` the value was 0%.
On to `Cc1[nH]c(C)c(-c2ccc(Oc3cc(Cl)cc(Cl)c3)cc2)c(=O)c1Br`, for which the inhibition is -6%.
For the compound `COc1ccc(-c2cnc(N)nc2N)cc1Cl`, the inhibition is 4%.
Same read-out and setting: for `COc1cc(Cc2cnc(N)nc2N)cc(OCCCCNS(=O)(=O)C(F)(F)F)c1OC` the value was 7%; for `CCC(C)c1cnc2nc(N)nc(N)c2c1C` (configuration not stated), -3%; for `Cc1ccccc1OCCCc1c(C)nc(N)nc1N`, -3%.
Turning to `COCCOCCOCCn1ccc2c3c(N)nc(N)nc3ccc21`, the inhibition is -10%.
Regarding `Nc1nc(N)c2c(ccc3c2ccn3Cc2ccc(Br)cc2)n1`, the inhibition was -13%.

Test system in another experiment: not listed separately
As to the kind of experiment: inhibition of 3D7 malaria parasite growth – strain 3D7 (AID 2306).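 Also: 0% = DMSO wells and 100% = chloroquine plus artemisinin control wells.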 Particulars: P. falciparum 3D7 erythrocytic growth, LDH absorbance, 72 h; at 2 µM; hits give high values.
For `CCCOc1cc2c(cc1OCCC)C(C=Cc1ccc(Cl)cc1Cl)=NC(C)C2` (configuration not stated), the growth inhibition was 90% (active).
Consider `Cc1[nH]c(C)c(-c2ccc(Oc3cccc(C(F)(F)F)c3)cc2)c(=O)c1Br`, for which the growth inhibition is 99% (active).
Same read-out and setting: for `COc1cc(Cc2cnc3nc(N)nc(N)c3c2C)cc(OC)c1OC` the value was 95% (active).
Take `CCNC(=O)CCc1cccc(Br)c1`: the growth inhibition was 89% (active).
As to `NC(N)=NC(=O)Nc1ccc(Cl)c([N+](=O)[O-])c1`, the growth inhibition was 97% (active).
With `Cc1ccc2ccncc2c1N`, the growth inhibition was 96% (active).
Take `CCOc1cc2ncnc(Nc3ccc(OCc4c(Cl)cccc4Cl)c(OC)c3)c2cc1OCC`: the growth inhibition is 89% (active).
As for `CC(=O)Oc1c(Cl)c(C)nc(C)c1-c1ccc(Oc2ccc(OC(F)(F)F)cc2)cc1`, the growth inhibition was 97% (active).
On the same count and under the same terms, the value for `Nc1ccncc1C(=O)NCCCCN1CCN(c2nsc3ccccc23)CC1` was 101% (active); that for `CCCc1cc2c3c(N)nc(N)nc3ccc2n1CC` was 96% (active).
In the case of `Cc1[nH]c(C)c(-c2ccc(Oc3ccc(Cl)cc3)cc2)c(=O)c1Cl`, the growth inhibition was 91% (active).
For `COc1ccc(Cc2c(Cl)nc3nc(N)nc(N)c3c2C)cc1`, the growth inhibition is 94% (active).
Consider `Nc1nc(N)c2c(ccc3c2ccn3Cc2ccc3c(c2)OCO3)n1`, for which the growth inhibition was 100% (active).
On to `Cc1nc2nc(N)nc(N)c2c(C)c1Cc1ccc([N+](=O)[O-])cc1`, for which the growth inhibition is 98% (active).
In the case of `C=CCn1ccc2c3c(N)nc(N)nc3ccc21`, the growth inhibition is 89% (active).
As for `CCC(=C(CC)c1ccc(O)c(CNC2CCCCC2)c1)c1ccc(O)c(CNC2CCCCC2)c1`, the growth inhibition was 100% (active).
Take `Nc1ncc(-c2ccc(S(=O)(=O)Nc3ccc(C(=O)N[C@@H](CCC(=O)O)C(=O)O)cc3)cc2)c(=O)[nH]1`: the growth inhibition is 99% (active).
Turning to `COc1ccc2c(=O)c(Br)c(C)[nH]c2c1`, the growth inhibition is 89% (active).
For `CCCN(c1ccc(O)c(CN2CCCCC2)c1)c1ccc([N+](=O)[O-])cn1`, the growth inhibition is 99% (active).
Regarding `Cn1c(=N)cc(-c2cccc(I)c2)c2c(=O)[nH]c(N)nc21`, the growth inhibition is 89% (active).
With `Cc1cc(=O)c(-c2ccc(Oc3ccc(OC(F)(F)F)cc3)cc2)c(C)[nH]1`, the growth inhibition was 93% (active).
`NC(N)=NC(=O)Nc1cc(Br)c(Cl)c(C(F)(F)F)c1`: the growth inhibition was 101% (active).
As for `Cc1cccc(Cn2ccc3c4c(N)nc(N)nc4ccc32)c1`, the growth inhibition was 95% (active).
On the same count and under the same terms, for `CC(C)Cn1ccc2c3c(N)nc(N)nc3ccc21` the value was 96% (active).
